Screening results: PubChem BioAssay, National Center for Advancing Translational Sciences (NCATS)
This is a sample that favours compounds with a hit; in the whole collection about 4% have one here.
D1 PAM: human D1 dopamine receptor positive modulation | HEK293 TREx D1 cells, calcium flux, dopamine EC20 potentiation | potentiation, % at 10 µM | hit rate 0.036% among 360,000; in the data active = potentiation above about 30%; note: 0% is about no effect
Target sequence (P21728 whole entry, looked up): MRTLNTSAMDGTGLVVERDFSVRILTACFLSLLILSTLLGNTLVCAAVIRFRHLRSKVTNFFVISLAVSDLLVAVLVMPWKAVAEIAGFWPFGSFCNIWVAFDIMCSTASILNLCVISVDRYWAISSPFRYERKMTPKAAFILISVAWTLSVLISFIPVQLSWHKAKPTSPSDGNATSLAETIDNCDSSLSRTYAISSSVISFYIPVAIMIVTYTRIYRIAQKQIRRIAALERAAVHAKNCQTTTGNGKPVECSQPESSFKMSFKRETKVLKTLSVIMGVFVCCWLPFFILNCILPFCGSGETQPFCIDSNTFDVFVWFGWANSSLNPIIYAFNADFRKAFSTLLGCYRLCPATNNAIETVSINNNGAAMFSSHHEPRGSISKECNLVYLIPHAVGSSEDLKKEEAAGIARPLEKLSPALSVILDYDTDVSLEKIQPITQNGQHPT
TRHR ag: agonists of human TRH receptor; TRHR cells, calcium flux fluo-8, FDSS agonist mode; activation, % at 2 µM; hit rate 0.18% among 360,000; AID 493084; note: 0% is about no effect
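TRHR-expressing cells loaded with fluo-8 calcium dye; 23 nL library compound pin-transferred, kinetic FDSS fluorescence (Ex 480/Em 530) recorded about 180 s for agonist-induced calcium release, before a 10 nM TRH EC20 addition for potentiator mode.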
D1 agonist: agonists of human D1 dopamine receptor. P21728. activation, % at 2 µM. hit rate 1% among 360,000. HEK293 T-REx D1 cells, calcium flux, agonist mode; note: 0% is about no effect
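Inducible HEK293 T-REx D1 cells, force-coupled to calcium signalling, were plated at 4000 cells/well with tetracycline and held overnight at 30 C. After no-wash calcium dye loading, compound-evoked calcium rise over 180 s flagged agonists.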
D1 antag: human D1 dopamine receptor antagonism. P21728. AID 504652. activity change, negative = inhibition, % at 10 µM. hit rate 3.2% among 360,000. HEK293 TREx D1 cells, calcium flux, dopamine EC80; stronger effect = lower value; in the data active = activity change below about -30%; note: % is set by controls: 0 for no effect and ±100 for the full control effect
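Tetracycline-induced HEK293 Trex D1 cells, force-coupled to calcium, dye-loaded; compounds added and read 180 s, then EC80 dopamine added and calcium flux tracked kinetically another 180 s.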
TRHR enhancer: allosteric enhancers of human TRH receptor; P34981; TRHR cells, fluo-8 calcium fluorescence, EC20 TRH enhancement; enhancement, % at 2 µM; hit rate 0.66% among 360,000; AID 493056; in the data active = enhancement above about 30%; note: 0% is about no effect
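Enhancer read-out: after compound pinning and an initial kinetic agonist-mode read, an EC20 of TRH (10 nM final) was injected and fluo-8 calcium signal (Ex 480/Em 530) followed at 1 s/cycle for 100 cycles in TRHR-expressing cells.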
GRP78 ERSR act: ER stress response induction in glioma | U87-MG GRP78 promoter luciferase reporter, 16 h | Potency, µM, inactives show at the top dose activation, actives largely listed as activators | hit rate 0.02% among 420,000 | AID 602332; active = well fitted activation curve with a large enough effect; note: potency is the fitted concentration of half-maximal effect; series mostly up to about 76 µM; % of control where 0% means no effect; nearly all actives have a fitted effect of over 35% in size
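ERSR induction read as luciferase luminescence (Bright-Glo, 10 min at room temperature) in stably transfected human U87-MG glioma cells exposed to compounds for 16 h, using GRP78 as sensor.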
Active calls of the source: *; . = no result shown. Cut-off read from the data, not from the text of the source, unless noted: active = activation above about 30%; inactive = the rest.

SMILES	D1 PAM	TRHR ag	D1 agonist	D1 antag	TRHR enhancer	GRP78 ERSR act
COc1ccc(/C=C/C(=O)NCC(=O)N/N=C(/C)c2ccco2)cc1	-1	0	0	2	1	-6%
Cc1nn(C)c(C)c1/C=N/NC(=O)C(C)(C)Oc1ccc(Cl)cc1	3	0	0	-38*	1	-2%
Cc1ccc(C(=O)C2=C(O)C(=O)N(CCN3CCOCC3)C2c2ccccn2)o1 (stereo unspecified)	-3	1	2	-6	-5	.
Cc1ccccc1Cn1c(=O)n(CCc2ccccc2)c(=O)c2sc3ccccc3c21	0	-1	7	-2	12	-2%
CN(C)CCN(C(=O)c1ccc2ccccc2c1)c1nc2cc3c(cc2s1)OCCO3	-6	0	3	-4	-1	-4%
Cc1cccc2cc3c(N)c(C(=O)N4CCOCC4)sc3nc12	0	0	49*	-11	1	-3%
COc1ccc(CCn2c(=N)c(C(=O)NC3CCCC3)cc3c(=O)n4ccccc4nc32)cc1	-3	-1	0	-32*	5	-4%
CC(C)(C)C(=O)NN=C1CCC(c2ccccc2)CC1 (stereo unspecified)	-2	0	6	-33*	-5	2%
CN(CC(=O)Nc1ccccc1Cl)C(=O)Cn1nnc(-c2ccc(F)cc2)n1	-3	0	1	-47*	-4	-1%
O=C(Nc1nnc(-c2ccccc2)o1)c1nc2ccccc2s1	-13	31*	164*	-25	-8	-10%
COc1ccccc1NS(=O)(=O)c1cccc(C(=O)NNC(=O)c2ccc(=O)[nH]c2)c1	.	0	6	-32*	-3	0%
CN1C(=O)CS/C1=N\NC(=O)COc1cccc2cccnc12	-2	0	1	11	5	-2%
c1csc(-c2ccc3ccccc3n2)c1	1	0	1	6	2	4%
COc1ccc(CN2CC[C@H]3C=CC[C@@H](C(=O)Nc4ccccc4)[C@H]3C2=O)cc1OC	.	.	.	.	.	-4%
Oc1ccc(-c2cc(-c3ccc(O)cc3)nc(-c3ccccc3)n2)cc1	-5	1	6	-40*	-2	7%
Cc1n[nH]c(=S)n1/N=C/c1ccc(OCc2ccc(Cl)cc2)cc1	-2	0	1	-34*	0	4%
CC(=O)N1CCN(c2nc(N)c(C#N)c(CC#N)c2C#N)CC1	-11	1	2	-65*	1	-1%
COc1ccc(-c2c(-c3cc(OC)cc(OC)c3)n(C)c3ccc(Br)cc23)cc1	0	0	0	-20	6	-3%
CCN(CC)c1ccc2cc(C(C)=O)c(=O)oc2c1	0	67*	146*	7	-2	6%
CCN1C(=O)CC(CC(=O)N2CCC(c3nc4ccc(F)cc4[nH]3)CC2)(c2ccccc2C)C1=O (stereo unspecified)	.	.	.	.	.	-6%
CCCCCCCCC1=NCCc2c1[nH]c1ccccc21	-11	1	38*	-14	6	-7%
Cc1nnc(-c2ccccc2)c(=O)n1/N=C/c1c(O)ccc2ccccc12	-5	-1	113*	-24	9	-4%
CC(=O)Oc1cccc(N2C(=O)c3ccccc3C2=O)c1	5	0	0	-31*	3	1%
CCOC(=O)N1CCC(NC(=O)c2ccc3c(c2)ncn3C2CCCC2)CC1	-1	0	-1	8	-7	3%
COc1ccc(Cl)cc1-c1nc(SCC(=O)N(C)C2CCS(=O)(=O)C2)n[nH]1 (stereo unspecified)	.	.	.	.	.	-1%
O=C1CCC(C(=O)N2CCCC(C(=O)c3ccc4c5c(cccc35)CC4)C2)=NN1 (stereo unspecified)	-3	1	2	-33*	-2	-2%
Cn1cc(CN2CCCC(CNS(=O)(=O)c3cccc4cccnc34)C2)cn1 (stereo unspecified)	-1	-1	1	4	-2	1%
COc1cc(C=O)ccc1OCCCOc1ccccc1[N+](=O)[O-]	-4	-2	12	-13	14	4%
CCn1c(CNC(=O)Cc2ccc(OC)cc2)nnc1SCC(=O)NC1CCCCC1	-5	0	0	-39*	-3	-3%
